# Results taken from publication PMC5913336, “True equilibrium measurement of transcription factor-DNA binding affinities using automated polarization microscopy”.
# Molecular target: Oc (Drosophila melanogaster, UniProt P22810 52-141)
# Assay: FP; 33 mM phosphate pH 7.0, 90 mM NaCl, 0.01% Tween 20, 0.1 mM DTT, 0.5% agarose; room temperature
# Conditions: tags: N-GST (pGEX-6P-1, kept); dsDNA, one strand shown
# Oc, sequence (P22810 52-141): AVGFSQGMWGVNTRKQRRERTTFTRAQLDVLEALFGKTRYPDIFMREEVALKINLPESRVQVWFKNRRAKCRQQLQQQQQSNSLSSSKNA
Sequence,binding signal,Kd
AGTTAATCTCCT,3.07 Kd / Kd of best base at the position,–
AGTTAATCCCCA,1.11 Kd / Kd of best base at the position,–
AGGTAATCCCCT,3.1 Kd / Kd of best base at the position,–
GGTTAATCCCCT,1.35 Kd / Kd of best base at the position,–
AGTTAACCCCCT,60 Kd / Kd of best base at the position,–
AGTTAATTCCCT,123 Kd / Kd of best base at the position,–
AGCTAATCCCCT,2.31 Kd / Kd of best base at the position,–
AGTTAATCGCCT,6.1 Kd / Kd of best base at the position,–
CGTTAATCCCCT,2.09 Kd / Kd of best base at the position,–
AGTTAATCCACT,1.54 Kd / Kd of best base at the position,–
AGTTGATCCCCT,15.1 Kd / Kd of best base at the position,–
AGTTAATCCCAT,1.11 Kd / Kd of best base at the position,–
AGTTAATGCCCT,140 Kd / Kd of best base at the position,–
AGTTCATCCCCT,177 Kd / Kd of best base at the position,–
AGTTAATCCCCC,1.11 Kd / Kd of best base at the position,–
AGTTAATCCCCT,–,~3.8 nM
AGTTAGTCCCCT,6.2 Kd / Kd of best base at the position,–
TGTTAATCCCCT,3.64 Kd / Kd of best base at the position,–
AGTGAATCCCCT,176 Kd / Kd of best base at the position,–

Sequence,binding signal,Kd
AGATAATCCCCT,183 Kd / Kd of best base at the position,–
AGTTAAGCCCCT,18 Kd / Kd of best base at the position,–
AGTTTATCCCCT,1.7 Kd / Kd of best base at the position,–
AGTTATTCCCCT,16.4 Kd / Kd of best base at the position,–
AGTTAATCACCT,7.07 Kd / Kd of best base at the position,–
AGTAAATCCCCT,19.8 Kd / Kd of best base at the position,–
AGTTAATCCCGT,1.2 Kd / Kd of best base at the position,–
AGTCAATCCCCT,340 Kd / Kd of best base at the position,–
ACTTAATCCCCT,1.03 Kd / Kd of best base at the position,–
AGTTAATCCCTT,1.11 Kd / Kd of best base at the position,–
AGTTAATCCCCG,1.11 Kd / Kd of best base at the position,–
AATTAATCCCCT,2.08 Kd / Kd of best base at the position,–
AGTTAAACCCCT,93.6 Kd / Kd of best base at the position,–
AGTTAATCCTCT,1.44 Kd / Kd of best base at the position,–
AGTTAATACCCT,251 Kd / Kd of best base at the position,–
ATTTAATCCCCT,2.15 Kd / Kd of best base at the position,–
AGTTACTCCCCT,12 Kd / Kd of best base at the position,–
AGTTAATCCGCT,1.09 Kd / Kd of best base at the position,–
